Assay results taken from the supplement of paper PMC11732987, “Enantioselective OTUD7B fragment discovery through chemoproteomics screening and high-throughput optimisation” (Communications Chemistry, 2025).

Key:
Assay in all cases: log2 ratio of Biotin-Ahx-Ub-VS probe labelling (fragment/DMSO); higher = less target engagement (more negative = stronger competition), active = hit call of the paper (q ≤ 0.05, log2 ratio ≤ -1)
Conditions in all cases: compound concentration: 200 uM; treatment time: 3 h
[1] = target: T1, ALG13 (UniProt Q9NP73)
T1 sequence (whole entry): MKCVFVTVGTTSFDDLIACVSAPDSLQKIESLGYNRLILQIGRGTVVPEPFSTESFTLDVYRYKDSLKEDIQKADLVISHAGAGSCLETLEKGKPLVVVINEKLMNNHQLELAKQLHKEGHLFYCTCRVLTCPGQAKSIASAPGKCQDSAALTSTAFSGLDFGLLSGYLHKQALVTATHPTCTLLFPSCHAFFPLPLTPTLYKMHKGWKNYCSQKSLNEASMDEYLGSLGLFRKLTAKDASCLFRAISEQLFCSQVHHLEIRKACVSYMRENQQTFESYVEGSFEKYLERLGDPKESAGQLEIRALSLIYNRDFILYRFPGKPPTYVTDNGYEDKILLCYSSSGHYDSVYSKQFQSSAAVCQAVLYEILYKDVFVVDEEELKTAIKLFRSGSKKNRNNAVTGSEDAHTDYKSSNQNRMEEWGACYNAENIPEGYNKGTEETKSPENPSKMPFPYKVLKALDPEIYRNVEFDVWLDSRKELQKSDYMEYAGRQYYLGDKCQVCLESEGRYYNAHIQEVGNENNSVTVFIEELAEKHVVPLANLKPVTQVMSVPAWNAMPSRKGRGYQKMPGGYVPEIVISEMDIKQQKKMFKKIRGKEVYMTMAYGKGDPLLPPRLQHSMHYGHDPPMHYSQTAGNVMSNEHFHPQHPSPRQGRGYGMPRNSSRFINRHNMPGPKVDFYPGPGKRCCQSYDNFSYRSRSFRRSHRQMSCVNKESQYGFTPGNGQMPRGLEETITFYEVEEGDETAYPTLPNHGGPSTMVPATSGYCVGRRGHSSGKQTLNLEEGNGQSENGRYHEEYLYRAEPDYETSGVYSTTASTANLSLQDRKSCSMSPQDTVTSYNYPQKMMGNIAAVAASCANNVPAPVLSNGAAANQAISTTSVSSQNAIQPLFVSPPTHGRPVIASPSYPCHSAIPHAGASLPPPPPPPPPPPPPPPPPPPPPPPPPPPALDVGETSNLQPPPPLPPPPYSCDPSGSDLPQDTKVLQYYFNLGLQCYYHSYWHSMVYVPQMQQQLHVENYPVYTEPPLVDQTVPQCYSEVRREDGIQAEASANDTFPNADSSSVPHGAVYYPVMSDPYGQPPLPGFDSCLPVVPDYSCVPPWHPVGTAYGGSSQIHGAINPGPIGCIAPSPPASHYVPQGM
Procedure, shortened: (§1)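 Lysate from HEK293T cells, 495 µg per sample in Tris/CHAPS/IGEPAL buffer with protease inhibitors, was treated for 3 h in triplicate with fragment at 200 µM or vehicle. Biotin-Ahx-Ub-VS was next added at 0.5 µM final for 1 h. The labelled DUBs were enriched with NeutrAvidin, digested with LysC and trypsin, and run by diaPASEF LC-MS/MS, with values given as average log2 fragment/vehicle ratios by unpaired t-test on global-median-normalised Spectronaut quantities of proteins with ≥2 unique peptides.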

[2] = target: ATXN3 (UniProt P54252)
Procedure, shortened: as §1

[3] = target: T2, BAP1 (UniProt Q92560)
T2 sequence (whole entry): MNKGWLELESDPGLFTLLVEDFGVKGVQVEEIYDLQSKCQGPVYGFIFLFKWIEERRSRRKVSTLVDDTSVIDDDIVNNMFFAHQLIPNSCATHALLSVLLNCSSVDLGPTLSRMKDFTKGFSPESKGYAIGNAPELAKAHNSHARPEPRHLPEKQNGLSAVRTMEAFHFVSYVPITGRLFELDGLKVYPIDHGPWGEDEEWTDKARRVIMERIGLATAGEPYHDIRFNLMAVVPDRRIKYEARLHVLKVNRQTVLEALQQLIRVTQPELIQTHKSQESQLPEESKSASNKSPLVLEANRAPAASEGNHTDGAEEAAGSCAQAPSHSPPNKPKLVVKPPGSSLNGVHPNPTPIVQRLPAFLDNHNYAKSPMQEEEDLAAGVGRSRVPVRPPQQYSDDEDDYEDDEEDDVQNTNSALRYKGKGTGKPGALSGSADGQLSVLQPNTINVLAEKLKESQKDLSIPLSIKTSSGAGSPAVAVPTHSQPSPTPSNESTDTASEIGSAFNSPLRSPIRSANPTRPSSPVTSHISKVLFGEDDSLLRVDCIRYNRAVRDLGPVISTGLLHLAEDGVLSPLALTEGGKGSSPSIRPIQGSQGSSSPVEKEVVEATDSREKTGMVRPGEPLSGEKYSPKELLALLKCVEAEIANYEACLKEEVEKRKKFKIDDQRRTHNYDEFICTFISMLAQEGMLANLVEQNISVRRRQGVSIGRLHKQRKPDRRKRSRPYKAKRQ
Procedure, shortened: as §1

[4] = target: EIF3F (UniProt O00303)
Procedure, shortened: as §1

[5] = target: EIF3H (UniProt O15372)
Procedure, shortened: as §1

[6] = target: T3, FAM105A (UniProt Q9NUU6)
T3 sequence (whole entry): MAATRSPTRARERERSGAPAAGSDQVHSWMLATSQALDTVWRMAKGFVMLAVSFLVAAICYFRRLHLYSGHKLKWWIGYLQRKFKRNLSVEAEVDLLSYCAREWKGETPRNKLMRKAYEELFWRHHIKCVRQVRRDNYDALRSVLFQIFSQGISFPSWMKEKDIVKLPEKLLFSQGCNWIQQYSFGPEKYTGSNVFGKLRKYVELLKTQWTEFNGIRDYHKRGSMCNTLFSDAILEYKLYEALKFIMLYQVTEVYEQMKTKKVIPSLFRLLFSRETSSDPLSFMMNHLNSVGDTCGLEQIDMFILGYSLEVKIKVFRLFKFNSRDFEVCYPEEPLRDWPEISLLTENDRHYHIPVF
Procedure, shortened: as §1

[7] = target: OTUB1 (UniProt Q96FW1)
Procedure, shortened: as §1

[8] = target: T4, OTUD4 (UniProt Q01804)
T4 sequence (whole entry): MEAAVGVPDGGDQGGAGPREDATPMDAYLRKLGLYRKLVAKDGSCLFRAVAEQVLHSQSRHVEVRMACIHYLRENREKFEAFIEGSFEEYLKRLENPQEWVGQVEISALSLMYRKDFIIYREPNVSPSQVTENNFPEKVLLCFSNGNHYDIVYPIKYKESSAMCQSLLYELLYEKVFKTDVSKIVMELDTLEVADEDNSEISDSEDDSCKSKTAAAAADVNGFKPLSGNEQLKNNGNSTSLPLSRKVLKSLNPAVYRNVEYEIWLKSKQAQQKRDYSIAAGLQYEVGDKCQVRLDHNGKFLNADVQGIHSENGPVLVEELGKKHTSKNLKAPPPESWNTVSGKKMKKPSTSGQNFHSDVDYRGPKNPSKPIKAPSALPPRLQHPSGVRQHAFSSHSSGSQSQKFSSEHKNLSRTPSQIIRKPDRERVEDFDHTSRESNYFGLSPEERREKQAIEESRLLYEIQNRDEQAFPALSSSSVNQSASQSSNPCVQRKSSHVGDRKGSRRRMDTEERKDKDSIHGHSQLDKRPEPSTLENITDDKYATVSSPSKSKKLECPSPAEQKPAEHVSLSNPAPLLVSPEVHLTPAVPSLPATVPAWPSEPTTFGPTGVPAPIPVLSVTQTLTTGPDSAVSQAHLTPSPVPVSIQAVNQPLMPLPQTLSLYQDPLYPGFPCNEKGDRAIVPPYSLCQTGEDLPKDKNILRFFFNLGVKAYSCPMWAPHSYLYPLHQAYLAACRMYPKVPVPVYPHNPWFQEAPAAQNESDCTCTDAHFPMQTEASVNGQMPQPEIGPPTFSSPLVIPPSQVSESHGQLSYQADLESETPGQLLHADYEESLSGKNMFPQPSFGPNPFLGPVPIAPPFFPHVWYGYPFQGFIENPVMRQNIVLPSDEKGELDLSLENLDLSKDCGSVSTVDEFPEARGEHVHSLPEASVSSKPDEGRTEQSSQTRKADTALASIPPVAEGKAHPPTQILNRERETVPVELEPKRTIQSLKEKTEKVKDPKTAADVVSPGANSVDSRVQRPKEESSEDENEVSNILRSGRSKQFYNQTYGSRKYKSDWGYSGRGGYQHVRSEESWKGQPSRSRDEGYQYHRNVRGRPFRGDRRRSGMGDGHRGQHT
Procedure, shortened: as §1

[9] = target: T5, OTUD5 (UniProt Q96G74)
T5 sequence (whole entry): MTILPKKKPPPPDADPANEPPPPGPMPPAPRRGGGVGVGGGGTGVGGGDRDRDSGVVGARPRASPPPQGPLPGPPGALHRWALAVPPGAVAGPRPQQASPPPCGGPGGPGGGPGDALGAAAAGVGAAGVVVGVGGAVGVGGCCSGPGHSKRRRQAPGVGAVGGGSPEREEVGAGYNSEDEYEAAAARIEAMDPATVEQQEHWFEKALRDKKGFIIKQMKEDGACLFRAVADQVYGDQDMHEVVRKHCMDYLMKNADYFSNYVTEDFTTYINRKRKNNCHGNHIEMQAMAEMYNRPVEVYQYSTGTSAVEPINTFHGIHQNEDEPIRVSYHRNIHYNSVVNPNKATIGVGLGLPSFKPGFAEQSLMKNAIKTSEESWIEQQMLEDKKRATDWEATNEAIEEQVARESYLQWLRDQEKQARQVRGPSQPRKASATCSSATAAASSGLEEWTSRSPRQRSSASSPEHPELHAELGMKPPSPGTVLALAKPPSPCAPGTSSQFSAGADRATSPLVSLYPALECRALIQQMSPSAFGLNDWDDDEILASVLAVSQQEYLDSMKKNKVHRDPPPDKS
Procedure, shortened: as §1

Measured: log2 ratio of Biotin-Ahx-Ub-VS probe labelling

ATXN3, sequence (P54252 whole entry): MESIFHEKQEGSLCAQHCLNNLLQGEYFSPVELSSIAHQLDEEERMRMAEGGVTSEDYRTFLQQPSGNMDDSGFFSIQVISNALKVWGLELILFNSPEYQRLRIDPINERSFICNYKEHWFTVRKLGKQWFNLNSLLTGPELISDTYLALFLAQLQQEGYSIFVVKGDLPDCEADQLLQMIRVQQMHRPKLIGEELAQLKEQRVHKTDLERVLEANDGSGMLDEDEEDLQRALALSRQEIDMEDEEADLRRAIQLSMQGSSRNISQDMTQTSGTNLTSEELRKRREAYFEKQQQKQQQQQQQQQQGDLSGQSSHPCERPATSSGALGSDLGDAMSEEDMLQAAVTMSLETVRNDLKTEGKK
EIF3H, sequence (O15372 whole entry): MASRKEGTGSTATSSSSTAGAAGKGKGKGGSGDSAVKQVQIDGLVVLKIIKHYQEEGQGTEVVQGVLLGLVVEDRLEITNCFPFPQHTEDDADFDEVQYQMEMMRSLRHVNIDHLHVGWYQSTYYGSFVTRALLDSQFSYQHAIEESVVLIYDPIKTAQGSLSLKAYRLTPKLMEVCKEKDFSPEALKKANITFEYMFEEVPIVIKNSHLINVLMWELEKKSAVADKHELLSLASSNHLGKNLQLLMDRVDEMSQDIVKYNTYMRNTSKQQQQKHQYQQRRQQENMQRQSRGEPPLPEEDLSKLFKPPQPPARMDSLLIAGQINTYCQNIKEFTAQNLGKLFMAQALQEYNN
OTUB1, sequence (Q96FW1 whole entry): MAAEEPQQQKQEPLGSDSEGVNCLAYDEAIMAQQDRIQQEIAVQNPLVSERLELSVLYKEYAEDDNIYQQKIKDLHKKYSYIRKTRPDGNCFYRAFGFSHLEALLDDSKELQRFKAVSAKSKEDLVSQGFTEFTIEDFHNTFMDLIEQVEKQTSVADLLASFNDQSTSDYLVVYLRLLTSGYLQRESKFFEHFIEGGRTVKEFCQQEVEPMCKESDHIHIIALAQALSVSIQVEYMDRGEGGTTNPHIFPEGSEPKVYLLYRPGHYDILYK
EIF3F, sequence (O00303 whole entry): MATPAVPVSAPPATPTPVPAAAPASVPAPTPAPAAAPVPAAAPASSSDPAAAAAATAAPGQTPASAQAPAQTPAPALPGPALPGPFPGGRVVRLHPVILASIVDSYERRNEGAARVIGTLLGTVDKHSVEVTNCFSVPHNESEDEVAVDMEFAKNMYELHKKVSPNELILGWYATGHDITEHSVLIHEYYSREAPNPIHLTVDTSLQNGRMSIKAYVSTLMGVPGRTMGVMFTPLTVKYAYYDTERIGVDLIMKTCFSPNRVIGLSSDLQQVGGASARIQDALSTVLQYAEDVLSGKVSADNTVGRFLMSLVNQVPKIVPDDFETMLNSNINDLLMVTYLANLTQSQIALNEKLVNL

Cl.O=C(CCl)N1CCN(Cc2ccccc2)CC1
inactive: [1] 0.239 | [2] -0.805 | [3] -0.734 | [4] -0.615 | [5] 0.134 | [6] -0.0745 | [7] -0.185 | [8] -0.316 | [9] -0.551
